Values joined by “and” are separate entries in the source; they are usually repeats but may differ in a detail not shown here. Equal entries are not always repeated. The panel holds about 83,000 compounds, 20% with a hit somewhere; the sample as a whole holds those more often.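 The test compound was applied at a single concentration to cells in 96-well plates for 48 hours, and percent growth was recorded.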 Values without a mark were called inactive. Active and inactive are the calls of the source. The calls were made as follows: active = growth percent below 10; inactive = the rest.

This assay deals with MDA-MB-468 breast. Put plainly: NCI-60 one-dose screen, 48 h (100 = growth as untreated, 0 = no growth, -100 = all killed). The following applies: 10 µM unless noted.
Consider `C[C@H](NC(=O)[C@@H]1CSSC[C@@H](NC(=O)Cc2nc3ccccc3cc2O)C(=O)NCC(=O)N1C)c1ccccc1`, for which the growth is 17.5%.

Regarding `Cc1nc2cccc(NCCCCC(=O)NO)c2c(=O)n1-c1ccccc1`, the growth was 54.6%.

For the compound `O=C(Nc1cccc(C(F)(F)F)c1)Nc1cccc(C(F)(F)F)c1`, the growth was -6.39% (active).

For `Cc1ccc(S(=O)(=O)NCCCNc2nc(Nc3ccc(N4CCN(C)CC4)cc3)nc3ccsc23)cc1`, the growth was 12.3%.

On to `Cc1ccc(C2SCC(=O)N2NC(=O)c2[nH]c3ccc(F)cc3c2-c2ccccc2)cc1` (configuration not stated), for which the growth was 96%.

For the compound `Cc1cc(Br)c(C)cc1Br`, the growth is 92.2%.

With `O=C(O)c1ccc(-n2cc(CNc3ccc(Cl)cc3)c(-c3ccc(F)cc3)n2)cc1`, the growth is 106%.

On to `CCn1c(SC)nnc1-c1cc2c([nH]c3ccccc32)c(-c2cccc(O)c2)n1`, for which the growth is -12.6% (active).

Consider `Oc1ccc(Cc2ccccc2Cl)c(O)c1`, for which the growth is 98.4%.

On to `Cc1c(C)c2c(c(C)c1NC(=O)CCCCCCC(=O)O)CCC(C)(CCCC(C)CCCC(C)CCCC(C)C)O2` (configuration not stated), for which the growth was 90.1%.

In the case of `COc1ccc(-c2nc(SCC(C)C)nc(N/N=C\c3ccc(F)cc3)c2C#N)cc1`, the growth is 102%.

As to `COc1cc2ncnc(Nc3ccc(S(=O)(=O)Nc4nccs4)cc3)c2cc1OCCCN1CCOCC1`, the growth is 107%.

Turning to `CC(C)(C)OC(=O)N1CCC(O)[C@@H](O[Si](c2ccccc2)(c2ccccc2)C(C)(C)C)[C@H]1/C=C/c1ccccc1` (some centres not stated), the growth was 15.2%.

As for `CC(C)(C)c1cc(NC(=O)Nc2ccc(-c3cn4c5c(sc4n3)CCc3cn(CCCN4CCCCC4)cc3-5)cc2)no1`, the growth is -76% (active).

Take `CNc1nc(C)c(-c2nc(Nc3cccc(S(N)(=O)=O)c3)ncc2F)s1`: the growth was -38.3% (active).

Regarding `N#Cc1c(-c2ccccc2)nc2c(c(-c3ccc(Cl)cc3)nn2-c2ccccc2)c1-c1ccc([N+](=O)[O-])cc1`, the growth is 104%.

With `CC(=O)Nc1nc(C)c(C(=O)NNC(=O)Nc2ccccc2)s1`, the growth is 61.4%.

For the compound `O=C(Nc1cccc(Cn2c(=O)[nH]c3ccc(Oc4ncccn4)cc3c2=O)c1)c1cccc(Cl)c1`, the growth is 18.6%.

As to `COc1c([C@@H](CC(C)C)OC(C)=O)ccc2c1C(=O)OCc1cc(C)cc(O)c1O2`, the growth is 8.08% (active).

`CCN(CC)CCOc1ccc(/C=N/Nc2nc3c([nH]2)c(=O)n(C)c(=O)n3C)cc1`: the growth is 102% and 121%.

Take `IC(I)I`: the growth was 106%.

For the compound `CC(=O)N1c2ccccc2NC2=C(C(=O)NC2(C)C)C1c1ccco1` (configuration not stated), the growth was 65.9%.

Take `CCCCC/C=C/C(=O)CCc1ccc(O)c(OC)c1`: the growth was 65.8%.

For the compound `CCOC(=O)C1=C(C(=O)c2ccc(Br)cc2)C(c2ccc(Br)cc2)NC(=S)N1` (configuration not stated), the growth was 103%.

Consider `O=C1C(=O)N(CCCCn2cc(CO)nn2)c2ccccc21`, for which the growth is 98.6%.

For the compound `O=C(Cc1ccc(-c2ccc(OCCN3CCOCC3)cc2)cn1)NCc1ccccc1`, the growth was -17% (active).

Regarding `C(=N\Nc1nnc2n1N=C(c1ccccc1)CS2)/c1ccc(OCc2ccccc2)cc1`, the growth is 88.9%.

Take `COCCOc1cc2ncnc(N3CCN(c4ncc(S(=O)(=O)N5CCCCC5)cn4)CC3)c2cc1OCCOC`: the growth was 75.3%.

In the case of `CCOC(=O)c1c(C)oc2ncnc(N3CCN(C(=O)COc4ccc(C(C)(C)C)cc4)CC3)c12`, the growth was 60.9%.

For the compound `O=C1CSC2=NCCN12`, the growth was 105% and 100%.

With `Cc1ccccc1CNC(=O)C1CN(c2ccc(Cl)cc2)N(c2ccc(Cl)cc2)C1=O` (configuration not stated), the growth is 83.2%.

For the compound `COc1cc(/C=C2\CCCC3=C2N=C2SC(C)=NN2C3c2cc(OC)c(OC)c(OC)c2)cc(OC)c1OC` (configuration not stated), the growth was 19.8%.

In the case of `Cc1nnc(-n2c(O)cc(=O)n(-c3ccccc3)c2=S)nc1/C=C/c1ccc(N(C)C)cc1`, the growth was 25.8%.

As to `Cc1c(C(N)=O)sc2ncn(CC(=O)Nc3ccc(Cl)cc3)c(=O)c12`, the growth was 92.1%.

As for `Clc1ccc2[nH]cc(-c3nn4cc(-c5ccncc5)nc4s3)c2c1`, the growth was 42.4%.

In the case of `CCN(CC)CCCC(C)Nc1c2ccc(C)cc2nc2ccc(OC)cc12` (configuration not stated), the growth is -65.1% (active).

Regarding `CCCCCCn1c(-c2ccc(C(=O)O/N=C(\N)c3ccc4c(c3)OCO4)cc2)nc(-c2ccccc2)c1-c1ccccc1`, the growth was 43.4%.

The values are drawn from PubChem BioAssay (NCI).
